An excerpt weighted towards active compounds, which were near 3.1% of everything screened.
ARNT-TACC3 inh – ARNT/TACC3 interaction disruption; Q9Y6A5; AlphaScreen His-ARNT PAS-B/GST-TACC3 binding, luminescence; TACC3 fragment carries E629A point mutation; inhibition, % at 9.99 µM; hit rate 0.66% among 390,000; AID 623870;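 active = mean inhibition of replicates at least 50% and at least half of replicates each reaching 50%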;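 also: 0% = complete ARNT plus TACC3 wells and 100% = ARNT alone without TACC3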
HSP90 inh – blocks HSP90-mediated luciferase refolding in reticulocyte lysate. hit rate 0.91% among 290,000. Rabbit reticulocyte lysate, luciferase refolding luminescence, 3 h. inhibition, % at 5.6 µM;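 active = inhibition above the screen-wide mean plus 3 SD, computed separately per campaign, cut at about 16% in these data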;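 also: 0% = DMSO wells and 100% = 60 µM geldanamycin wells; inhibitors lower the luminescence because luciferase stays unfolded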
HSF1 activator – increases HSF-1 driven luciferase reporter signal; NIH3T3-HGL HSF-1 luciferase reporter, MG132, 8 h; 100% = twice DMSO control signal; activation, % at 9 µM; hit rate 1.7% among 300,000; AID 504408;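 active = mean replicate activation of at least 50% with a set share of replicates each reaching 50%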;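 also: 0% = median of the neutral control wells and 100% = twice that signal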
HIF activator – HIF pathway transcriptional activation; hit rate 0.32% among 300,000; U2OS HRE-luciferase reporter, luminescence; normalized: DMSO 0%, desferrioxamine 100%; activation, % at 7.5 µM (by protocol);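 active = mean activation of at least 10% of the iron chelator positive control signal, with at least half of replicates also reaching 10%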
HSF1 inh – HSF1 inhibition | NIH3T3-HGL HSE-luciferase, MG132-induced, luminescence 8 h; hits give low values | activity change, negative = inhibition, % at 7.5 µM (by protocol) | hit rate 0.77% among 300,000 | AID 2098;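 active = more than half of replicate wells show activity change below -50%, luminescence cut by over half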;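 also: luciferase reports HSF-1 transcriptional activity via heat shock element; 0% = median of DMSO wells and -100% = zero luminescence signal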
HSP90 inh confirm – confirmation of HSP90 inhibitors | inhibition, % at 5.9 µM | shares compounds with HSP90 inh | rabbit reticulocyte lysate, luciferase refolding luminescence, 3 h | AID 1846 | hit rate 64% among 2,300; in the data active = inhibition above about 18%;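 also: 0% = vehicle wells and 100% = reference inhibitor wells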
luciferase ctr – blocks native firefly luciferase in HSP90 counter-screen. shares compounds with HSP90 inh. purified native firefly luciferase, luminescence. AID 1847. hit rate 48% among 2,300. inhibition, % at 5.9 µM;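 active = inhibition above the mean inhibition of all tested sample wells plus 3 SD, cut at about 10% in these data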;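 also: 0% = DMSO with luciferase and 100% = wells lacking luciferase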
Target sequence (P08659 whole entry, looked up): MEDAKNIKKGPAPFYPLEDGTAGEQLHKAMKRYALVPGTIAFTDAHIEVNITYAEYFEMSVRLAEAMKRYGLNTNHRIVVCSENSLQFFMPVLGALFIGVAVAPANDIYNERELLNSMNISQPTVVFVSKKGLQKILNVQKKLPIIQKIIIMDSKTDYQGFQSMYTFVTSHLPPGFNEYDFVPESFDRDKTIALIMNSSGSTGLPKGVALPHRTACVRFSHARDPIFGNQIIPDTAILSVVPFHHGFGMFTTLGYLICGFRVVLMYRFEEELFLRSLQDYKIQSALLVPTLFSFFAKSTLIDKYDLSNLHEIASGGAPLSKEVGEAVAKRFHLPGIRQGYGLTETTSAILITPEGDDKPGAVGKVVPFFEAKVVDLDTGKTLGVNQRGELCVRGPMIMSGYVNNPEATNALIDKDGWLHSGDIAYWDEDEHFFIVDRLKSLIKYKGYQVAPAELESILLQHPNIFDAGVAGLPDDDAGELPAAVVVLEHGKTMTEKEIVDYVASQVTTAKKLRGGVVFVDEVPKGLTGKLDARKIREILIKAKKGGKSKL
* = called active by the depositor; x = no result shown.

SMILES	ARNT-TACC3 inh	HSP90 inh	HSF1 activator	HIF activator	HSF1 inh	HSP90 inh confirm	luciferase ctr
CCC(=O)NC(c1ccc(C)cc1)c1cc(Cl)c2cccnc2c1O (stereo not drawn)	-16	x	x	x	x	x	x
Cc1ccc2nc(-c3ccc(NC(=O)C4CCCO4)cc3)[nH]c2c1 (stereo not drawn)	2	24*	-25	-1	-22	55*	35*
C/C(=N/N=C/c1ccccc1O)c1ccccc1O	-4	-1	-5	4	9	x	x
Cc1nnc(NC(=O)c2cccc(F)c2)s1	-3	0	10	0	2	x	x
Cc1ccc(/C=N/Nc2cccc(C(=O)O)c2)s1	9	24*	-43	-2	-32	86*	85*
COc1ccccc1S(=O)(=O)N[C@H]1CC[C@@H](CCNC(=O)C2CCC2)O[C@@H]1CO	-8	x	x	x	x	x	x
Cc1nc(C)n(CCNC(=O)c2ccco2)n1	-1	36*	-14	-14	1	5	2
CNC1=C(N(C(C)=O)c2ccc(Br)cc2)C(=O)c2ccccc2C1=O	46*	63*	-40	-6	-33	12	-7
CCCCC(=O)Nc1nc2ccc(C(=O)OC)cc2s1	0	41*	18	1	11	59*	-16
O=C(CSC(=S)N1CCCC1)c1ccccc1	-1	19*	55*	-1	24	43*	44*
Cc1ccccc1NC1=C/C(=N\S(=O)(=O)c2cccs2)c2ccccc2C1=O	16	35*	-95	-7	-95*	91*	-2
Cc1c(C)n(-c2ccccc2)c2ncnc(NCCCN(C)C)c12	-1	0	9	-35	2	x	x
O=S(=O)(Nc1ccncc1)c1ccccc1	-4	3	-5	0	-2	x	x
COc1ccc(/C=C/c2nc3ccccc3c(=O)o2)cc1	-3	79*	-66	-6	-59*	87*	14*
COCCn1c(C)cc(C(=O)COC(=O)c2ccc[nH]c2=O)c1C	-16	31*	-26	-1	-25	45*	54*
CC(=O)Nc1nc2ccccc2[nH]1	0	0	-4	1	-5	x	x
O=C(CCCCCNC(=O)N1CCn2c1nc1ccccc12)NCc1ccccc1	6	0	25	-1	10	x	x
CCC(=O)N1CCN(c2ccc(NC(=O)COc3ccccc3Cl)cc2)CC1	0	2	41	1	11	x	x
O=C(NCCO)c1ccc(Oc2ccc(C(F)(F)F)cc2[N+](=O)[O-])cc1	-31	2	-10	0	0	x	x
CC(C)c1ccc(N(CC(=O)NCc2cccnc2)S(=O)(=O)c2ccccc2)cc1	-3	27*	14	0	11	1	-3
COc1ccccc1NC(=O)c1cc2c(CO)cnc(C)c2oc1=Nc1cc(OC)c(OC)c(OC)c1	-10	-4	-6	-11	0	x	x
CCNc1nc(N)nc(-c2cc(Cl)ccc2O)n1	-19	4	47	5	12	x	x
Cc1ccc(-c2cc(C(=O)N3CCCCCC3)no2)cc1	x	23*	3	12*	1	29*	20*
CC(C)(C)n1nnnc1C(c1ccccc1F)N1CCN(C2CCCC2)CC1 (stereo not drawn)	-6	23*	18	0	2	-1	-3
C=CCn1c(C)cc(C(=O)COc2ncnc3sccc23)c1C	4	18*	-11	0	-6	45*	33*
SMILES	ARNT-TACC3 inh	HSP90 inh	HSF1 activator	HIF activator	HSF1 inh	HSP90 inh confirm	luciferase ctr
O=C(Nc1ccc(Cl)cc1)N1CCC(CO)(Cc2ccccc2)CC1	-2	1	20	0	0	x	x
OC(COc1ccc(Cl)cc1)CN1CCN(c2ccccc2)CC1 (stereo not drawn)	-3	40*	9	-5	1	-2	-6
CC(=O)c1c(C)[nH]c(C(=O)Nc2ccc(C)cn2)c1C	-9	27*	23	-25	0	79*	70*
C[C@H](NC(=O)C[C@H]1C[C@@H]2c3cc(NC(=O)Cc4ccncc4)ccc3O[C@@H]2[C@H](CO)O1)c1ccccc1	-3	x	x	x	x	x	x
c1ccc(-n2nnc3c(N4CCOCC4)ncnc32)cc1	3	30*	19	-5	-12	66*	55*
O=C(N[C@H]1CC[C@@H](CCNC(=O)c2cnccn2)O[C@H]1CO)c1ccc2c(c1)OCO2	-3	x	x	x	x	x	x
Cc1cc(C)nc(SCC(=O)N2CCc3ccccc32)n1	-35	-1	22	4	13	x	x
COc1cc(C(=O)OCn2nnc3ccccc3c2=O)cc(OC)c1OC	-7	-5	-4	0	-1	x	x
CCN(CC)CCOC(=O)c1ccc(NC(=O)/C=C/c2cccs2)cc1	x	27*	-19	0	-18	6	-7
CC(=O)Nc1ccc(NC2=C/C(=N/S(=O)(=O)c3cccs3)c3ccccc3C2=O)cc1	24	55*	-94	-2	-95*	67*	-8
C/C(=N\Nc1ccc(C(=O)O)cc1)c1ccc(Br)cc1	-5	46*	-34	-3	-19	78*	67*
COc1cc(C(=O)NCc2ccc(-c3nc4ccccc4s3)cc2)cc(OC)c1OC	-4	-6	30	1	22	x	x
COCCCNC(=O)c1cccn2c(=O)c3cc4ccccc4cc3nc12	10	17*	x	x	x	26*	18*
Cc1ccsc1/C=C/c1ccc2ccccc2n1	1	9	-35	-3	-24	x	x
C[C@@H]1CN([C@@H](C)CO)C(=O)c2cccc(NC(=O)C3CC3)c2O[C@@H]1CN(C)S(=O)(=O)c1cccs1	-3	x	x	x	x	x	x
O=C(COc1ccc(Br)cc1Cl)NC(=S)Nc1ccccn1	-4	32*	-49	1	-40	38*	32*
O=C(Nc1cccc2nsnc12)c1ccc(-c2cccc(Cl)c2)o1	-5	17*	x	x	x	2	-9
O=C(Nc1nc2ccccc2[nH]1)c1ccc(Cl)cc1	3	46*	39	-2	23	65*	58*
COc1ccc(C(=O)/C=C/c2ccccc2F)c(OC(=O)c2ccc([N+](=O)[O-])cc2)c1	8	18*	2	3	8	37*	-22
CO[C@H]1CN(C)C(=O)c2ccc(NC(=O)C3CC3)cc2OC[C@@H](C)N(C(=O)C2CCCCC2)C[C@@H]1C	-7	x	x	x	x	x	x
COC(=O)C[C@@H]1CC[C@H]2[C@@H](COc3ccc(NC(=O)c4cccc(Cl)c4)cc3C(=O)N2C)O1	-5	x	x	x	x	x	x
Oc1ccccc1Nc1nc(NCc2ccco2)c2ccccc2n1	-4	28*	-6	0	13	5	-1

Bioassay records from PubChem.
